Results on 38 compounds are retold here after PubChem BioAssay (NCATS).

SMILES strings stand for the structures. Inconclusive results are not listed. Values without a mark were called inactive. Calls come from the whole dose curve; as a rule, active = well fitted inhibition curve with a large enough effect; inconclusive = small, poorly fitted or top-dose-only effect; inactive = flat fitted curve, though single readings scatter. Where a SMILES comes first, the peptide text is derived from it. Bridges are numbered along the chain shown (N, C = ends). [ ]: non-standard residue; d: D form. hArg = N=C(N)NCCCC[C@H](N)C(=O)O; Mpa = O=C(O)CCS
% is set by controls: 0 for no effect and ±100 for the full control effect.

The first test is described as follows: Drug repurposing screens with cells derived from glioblastoma tumor samples (AID 1345199). Note: nearly all actives have a fitted effect of over 40% in size. As to conditions: GBM patient neurospheres viability, ATP luminescence, 48 h; at 21.2 µM (top of the series); tumour line D. Put shortly: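 Primary testing used CD133+ neurospheres from four GBM patients, seven concentrations, 48 h exposure and ATP-based viability; confirmation added three slower-growing patient lines.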
With `CCCNC(C)C(=O)Nc1c(C)csc1C(=O)OC` (configuration not stated), the activity, negative = cell killing was -13.6%.

As to `CC(=O)N(CC(O)CN(C(C)=O)c1c(I)c(C(=O)NCC(O)CO)c(I)c(C(=O)NCC(O)CO)c1I)c1c(I)c(C(=O)NCC(O)CO)c(I)c(C(=O)NCC(O)CO)c1I` (configuration not stated), the activity, negative = cell killing was 15.1%.

Consider `CN/C(=C\[N+](=O)[O-])NCCSCc1csc(CN(C)C)n1`, for which the activity, negative = cell killing is -13.3%.

With `O=C(NCC(O)CO)c1c(I)c(C(=O)NCC(O)CO)c(I)c(N(CCO)C(=O)CO)c1I` (configuration not stated), the activity, negative = cell killing is 1%.

For `COCC(=O)Nc1c(I)c(C(=O)NCC(O)CO)c(I)c(C(=O)N(C)CC(O)CO)c1I` (configuration not stated), the activity, negative = cell killing was -2.4%.

For `CC(C)(C)C(=O)OCOC(=O)[C@@H]1N2C(=O)[C@@H](NC(=O)[C@H](N)c3ccccc3)[C@H]2SC1(C)C`, the activity, negative = cell killing was -17.5%.

Regarding `C[N+]1(C)CCCC(OC(=O)C(O)(c2ccccc2)c2ccccc2)C1` (configuration not stated), the activity, negative = cell killing was 4.26%.

In the case of `O=C(O)/C=C/c1ccc(Cn2ccnc2)cc1`, the activity, negative = cell killing is -11.8%.

As for `C/C=C/C(=O)N(CC)c1ccccc1C`, the activity, negative = cell killing is -17.6%.

Staying with this test, now noted: GBM patient neurospheres viability, ATP luminescence, 48 h; at 21.3 µM (top of the series); tumour line A.
For `CCCNC(C)C(=O)Nc1c(C)csc1C(=O)OC` (configuration not stated), the activity, negative = cell killing is -41.7%.

For the compound `CC(=O)N(CC(O)CN(C(C)=O)c1c(I)c(C(=O)NCC(O)CO)c(I)c(C(=O)NCC(O)CO)c1I)c1c(I)c(C(=O)NCC(O)CO)c(I)c(C(=O)NCC(O)CO)c1I` (configuration not stated), the activity, negative = cell killing is -9.07%.

With `CN/C(=C\[N+](=O)[O-])NCCSCc1csc(CN(C)C)n1`, the activity, negative = cell killing is -19.6%.

For `O=C(NCC(O)CO)c1c(I)c(C(=O)NCC(O)CO)c(I)c(N(CCO)C(=O)CO)c1I` (configuration not stated), the activity, negative = cell killing was -9.08%.

For the compound `COCC(=O)Nc1c(I)c(C(=O)NCC(O)CO)c(I)c(C(=O)N(C)CC(O)CO)c1I` (configuration not stated), the activity, negative = cell killing is -10.5%.

With `CC(C)(C)C(=O)OCOC(=O)[C@@H]1N2C(=O)[C@@H](NC(=O)[C@H](N)c3ccccc3)[C@H]2SC1(C)C`, the activity, negative = cell killing is -4.53%.

For the compound `C[N+]1(C)CCCC(OC(=O)C(O)(c2ccccc2)c2ccccc2)C1` (configuration not stated), the activity, negative = cell killing was -24.7%.

Consider `O=C(O)/C=C/c1ccc(Cn2ccnc2)cc1`, for which the activity, negative = cell killing was -28.4%.

In the case of `C/C=C/C(=O)N(CC)c1ccccc1C`, the activity, negative = cell killing was -13.7%.

The test is the same for the next values; noted with them: GBM patient neurospheres viability, ATP luminescence, 48 h; at 45.9 µM (top of the series); tumour line B.
As to `CN1C[C@@H]2C[C@H]1CN2c1cc2c(cc1F)c(=O)c(C(=O)O)cn2C1CC1`, the activity, negative = cell killing was 4.99%.

`CCOc1ccc(C(=O)OCCN(CC)CC)cc1`: the activity, negative = cell killing is -7.64%.

Take `CCOc1cc(NC(C)=O)ccc1C(=O)OC`: the activity, negative = cell killing was -7.75%.

For `COc1nccnc1NS(=O)(=O)c1ccc(N)cc1`, the activity, negative = cell killing was 0.463%.

With `CCCCCC(C)N` (configuration not stated), the activity, negative = cell killing was -17%.

Take `CCc1nnc(NS(=O)(=O)c2ccc(N)cc2)s1`: the activity, negative = cell killing was -21.8%.

Consider `O=C(O)c1ccc(OCCCOc2ccc(C(=O)O)cc2)cc1`, for which the activity, negative = cell killing is -4.79%.

On to `O=C(Cn1ccnc1[N+](=O)[O-])NCCO`, for which the activity, negative = cell killing was -12.6%.

With `NC(=O)[C@@H]1CSSCCC(=O)N[C@@H](CCCCN=C(N)N)C(=O)NCC(=O)N[C@@H](CC(=O)O)C(=O)N[C@@H](Cc2c[nH]c3ccccc23)C(=O)N2CCC[C@H]2C(=O)N1` ([Mpa][hArg]GDWPC-NH2; disulfide 1-7), the activity, negative = cell killing was 1.12%.

Consider `O=c1[nH]c(=O)c2ccccc2o1`, for which the activity, negative = cell killing is -11%.

Turning to `NNC(=O)CP(=O)(c1ccccc1)c1ccccc1`, the activity, negative = cell killing was -1.23%.

Consider `COc1ccccc1Oc1c(NS(=O)(=O)c2ccc(C(C)(C)C)cc2)nc(-c2ncccn2)nc1OCCO`, for which the activity, negative = cell killing is -11.9%.

Consider `CCN(CC)CC1CCCCN1CC(=O)N1c2ccccc2C(=O)Nc2cccnc21` (configuration not stated), for which the activity, negative = cell killing is -15.7%.

Consider `O=C(/C=C/c1ccc(O)c(O)c1)O[C@@H]1C[C@@](OC(=O)/C=C/c2ccc(O)c(O)c2)(C(=O)O)C[C@@H](O)[C@@H]1O`, for which the activity, negative = cell killing was 1.43%.

Regarding `CCCNC(C)(C)COC(=O)c1ccccc1`, the activity, negative = cell killing is -3.47%.

As to `CNc1c2c(nn1C)CCCC2`, the activity, negative = cell killing was -7.34%.

As to `COc1ccccc1OC(=O)Oc1ccccc1OC`, the activity, negative = cell killing is -6.75%.

As for `CC(=O)N(CC(O)CO)c1c(I)c(C(=O)NCC(O)CO)c(I)c(C(=O)NCC(O)CO)c1I` (configuration not stated), the activity, negative = cell killing is -2.73%.

`CC(N)CCCC(C)(C)O` (configuration not stated): the activity, negative = cell killing was -8.17%.

On to `Cc1[nH]c(C)c(Cl)c(=O)c1Cl`, for which the activity, negative = cell killing is -9.77%.

In the case of `CCN(CC)CCOC(=O)C(c1ccccc1)c1ccccc1`, the activity, negative = cell killing is -13.3%.

With `CN1CCCN=C1COC(=O)C(O)(c1ccccc1)C1CCCCC1` (configuration not stated), the activity, negative = cell killing was -22.5%.

In the case of `CCOC(=O)c1cccnc1`, the activity, negative = cell killing was -7.07%.

With `CCCCCCCCCCC(CO)CCCCCCCC` (configuration not stated), the activity, negative = cell killing is -11.9%.

As to `CCN(CC)S(=O)(=O)c1ccc(C(=O)O)cc1`, the activity, negative = cell killing is -12.2%.

As to `O=C(NCCCN1CCOCC1)c1ccc(Cl)cc1`, the activity, negative = cell killing is -1.61%.

In the case of `CC1(C)S[C@@H]2[C@H](N=CN3CCCCCC3)C(=O)N2[C@H]1C(=O)O`, the activity, negative = cell killing is 0.648%.

Regarding `O=C(O)c1ccc[n+]([O-])c1`, the activity, negative = cell killing is -13.5%.

For `NC(=O)CC[C@@H](N)C(=O)O`, the activity, negative = cell killing was -5.88%.
